Only some compounds are listed: those with a hit (about 9.2% of all), similar ones and a draw of the others.
Rab9 prom act: activators of Rab9 promoter | Huh7 Rab9 promoter-luciferase reporter, luminescence, 24 h | Potency, µM (doses to about 9.22 µM), hits mostly activators | 320,000 tested, 2.8% active; also: nearly all actives have a fitted effect of over 60% in size
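Luciferase signal after 10 min detection reagent at ambient indicates Rab9 promoter upregulation; stably transfected Huh7 cells were treated 24 h with compound in DMSO at 37 °C, 5% CO2.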
SMN2 splice up: SMN2 splice variant enhancement; Potency, µM (top dose mostly 46.1 µM), most hits filed as activators; HEK293 SMN2-luciferase splicing reporter, luminescence, 30-36 h; 210,000 tested, 2.8% active; also: nearly all actives have a fitted effect of over 55% in size
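HEK293 cells carry an SMN2 minigene-luciferase reporter in which exon 7 inclusion puts luciferase in frame. Cells were seeded at 2000 cells/well, attached for 10-12 hours, then exposed to compounds for 30-36 hours at 37C before ONE-Glo luminescence.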
ELG1 genotoxic: induces genotoxicity in HEK293T cells with luciferase-tagged ELG1; HEK293T ELG1-luciferase reporter, luminescence, 16 h; Potency, µM (titrated, usually from 46 µM), usual class: activators; 330,000 tested, 1.3% active; AID 504466; also: nearly all actives have a fitted effect of over 60% in size
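Screening used a luciferase reporter fused to human ELG1 in HEK293T cells. Luminescence was read on a CCD plate imager after 16 hr exposure and 30 min ONE-Glo incubation.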
FLuc counter: counter-screen for miR-21 project: firefly luciferase inhibitors or activators; P08659; purified FLuc, Km substrates, luminescence inhibition; Potency, µM (series often up to 57.5 µM), most hits filed as inhibitors; 360,000 tested, 6.9% active; also: nearly all actives have a fitted effect of over 55% in size
Target sequence (P08659 whole entry, looked up): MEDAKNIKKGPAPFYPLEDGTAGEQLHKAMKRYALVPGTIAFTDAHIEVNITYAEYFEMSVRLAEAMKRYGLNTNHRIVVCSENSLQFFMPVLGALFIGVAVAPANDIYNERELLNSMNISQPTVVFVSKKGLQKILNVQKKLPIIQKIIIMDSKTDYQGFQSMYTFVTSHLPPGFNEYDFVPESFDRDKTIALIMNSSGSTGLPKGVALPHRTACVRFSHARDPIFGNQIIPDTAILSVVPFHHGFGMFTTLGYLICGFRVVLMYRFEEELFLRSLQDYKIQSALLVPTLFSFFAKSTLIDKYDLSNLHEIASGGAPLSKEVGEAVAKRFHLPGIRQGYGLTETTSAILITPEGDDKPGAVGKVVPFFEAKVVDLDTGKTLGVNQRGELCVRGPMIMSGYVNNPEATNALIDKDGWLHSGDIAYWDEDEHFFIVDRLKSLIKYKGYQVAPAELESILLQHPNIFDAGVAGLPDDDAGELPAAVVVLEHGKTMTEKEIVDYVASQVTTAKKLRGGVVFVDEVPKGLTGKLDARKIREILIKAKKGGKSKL
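Biochemical qHTS of compounds, final roughly 60 µM downward over six points, against 10 nM purified firefly luciferase using Km concentrations of substrates (10 uM D-luciferin, 10 uM ATP) in Tris acetate pH 7.5 buffer; luminescence output.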
ELG1 repair inh: inhibitors of ELG1-dependent DNA repair in HEK293T cells; HEK293T ELG1-luciferase reporter, luminescence, 16 h; DNA damage induced by 5-fluorouridine; Potency, µM (top dose mostly 46.1 µM), usual class: inhibitors; 330,000 tested, 2.3% active; AID 504467; also: nearly all actives have a fitted effect of over 55% in size
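DMSO vehicle served as the neutral condition. Each well held 2,000 cells given 5-fluorouridine plus compound; after 16 hr at 37 °C/5% CO2, ONE-Glo was added and luciferase measured 30 min later.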
NPC1 promoter act: NPC1 promoter activation. AID 485313. Huh7 NPC1 promoter luciferase reporter, 24 h. Potency, µM (doses to about 9.22 µM), hits mostly activators. 320,000 tested, 2.4% active; also: nearly all actives have a fitted effect of over 60% in size
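Huh7 cells stably carrying NPC1 promoter–luciferase, plated in Opti-MEM with 10% FBS for 2 h, were exposed to compound in DMSO for 24 h at 37 °C; luciferase reagent was added for 10 min and luminescence read.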
Hits are given with their value; - = inactive; ? = inconclusive; . = not tested or not shown; [ ] = another dose, or the depositor's remark. Calls follow the shape of the dose curve; as a rule, active = well fitted curve in the direction sought with a large enough effect; inconclusive = small, poorly fitted or top-dose-only effect, or another doubt; inactive = no such curve, though single readings can be large; an effect the other way counts as inactive or inconclusive.

SMILES	Rab9 prom act	SMN2 splice up	ELG1 genotoxic	FLuc counter	ELG1 repair inh	NPC1 promoter act
O=C(Nc1ccccc1)C(=O)Nc1ccccn1	0.45µM	4.5µM	?	1.7µM	?	?
CCc1ccc(-c2nc(CS(=O)CC(=O)O)c(C)o2)cc1 (centres undefined)	?	.	?	21.3µM	?	-
Brc1ccsc1-c1csc(-c2ccncc2)n1	-	.	?	?	?	-
COc1ccc(/C=N/NC(=O)c2cc(C3CC3)[nH]n2)cc1OC	-	.	-	?	-	-
CC(C)NC(=O)c1ccccc1NC(=O)C1COc2ccccc2O1 (centres undefined)	-	-	-	-	20.6µM	-
CCCc1ccc(OCC(=O)Nc2cc(S(=O)(=O)CC)ccc2O)cc1	-	.	-	27µM	-	-
Cc1ccc2nc(SCC(=O)Nc3cccc([N+](=O)[O-])c3)[nH]c2c1	-	-	-	?	-	-
CC(C)(C)NC(=O)NC(=O)CN1c2cccc3cccc(c23)S1(=O)=O	-	.	-	-	-	-
Cc1cccc(NC(=O)CCC2CCN(C(=O)C3CC=CCC3)CC2)c1 (centres undefined)	-	.	-	-	-	-
CCN(CC)c1ccc(CNc2ccc3c(c2)ncn3C(C)(C)C)cc1	-	.	-	?	-	-
CCCc1ccc2oc(C(=O)N3CCC[C@H]3CO)c(C)c2c1	3.2µM	.	?	11µM	?	6.3µM
COc1ccc(Cc2n[nH]c(=S)n2N)cc1OC	-	-	-	-	-	-
O=C(O)c1ccc(OS(=O)(=O)c2ccc(Cl)s2)c(Cl)c1	-	.	-	.	-	-
COc1ccccc1-c1cnnc(N/N=C/c2ccc(-c3cccc(Br)c3)o2)n1	-	-	-	-	8.2µM	-
CCCCOC(=O)c1[nH]c2c(c1C)C(=O)CC(c1cc(OC)c(OC)c(OC)c1)C2 (centres undefined)	-	-	-	-	?	-
COc1ccc(N2C(=O)c3ccccc3NC2c2ccccc2O)cc1 (centres undefined)	1.3µM	.	?	-	?	1.4µM
N#CC1=C(N)NC(SCc2ccccc2)=C(C#N)C12CCCCC2	-	-	-	-	?	-
O=C(O)CSc1nc2ccccc2[nH]1	-	-[9.22 µM]	-	-	-	-
CC1=CC(=O)C(C(C)C)=C/C1=C(\c1cc(C(C)C)c(OP(=O)(O)O)cc1C)c1ccccc1C(=O)O	-	.	-	-	18µM	-
Cc1ccc2c(c1)c1c(c(=O)n(-c3cccc(Cl)c3)c(=O)n1CC(=O)NCC1CCCO1)n2C (centres undefined)	.	.	.	-	.	.
Cc1nc(NC(=O)CC(C)C)sc1-c1csc(Nc2ccc(Cl)cc2Cl)n1	-	-	-	?	14.6µM	-
Cc1nn(-c2ccccc2)c(C)c1/C=N/NC(=O)c1cc(-c2ccc(Cl)s2)[nH]n1	-	-	-	10.7µM	?	-
Cc1cc(/C=C2/SC(=O)NC2=O)c(C)n1-c1ccc(N2CCOCC2)cc1	-	-	-	-	?	-
COc1ccc(OC)c(NC(=O)NCCc2cccc(Cl)c2)c1	-	-	-	-	?	-
O=C(COc1ccccc1)Nc1nnc(-c2ccc(Cl)s2)o1	-	-	-	-	-	-
SMILES	Rab9 prom act	SMN2 splice up	ELG1 genotoxic	FLuc counter	ELG1 repair inh	NPC1 promoter act
CN(C)S(=O)(=O)N1CCC(Oc2cccc(C(=O)NC3CCCCCC3)c2)CC1	-	.	-	-	16.4µM	-
NC(=S)N/N=C/C=C/c1ccccc1	-	-	-	-	-	-
Cc1cc(O)cc2c1C(=O)/C(=C/c1ccco1)O2	-[1.84 µM]	.	-	12µM	?	?
Cc1nc2ccccn2c1/C(O)=C1\C(=O)C(=O)N(CCN2CCOCC2)C1c1cccs1 (centres undefined)	-	-	-	-	-	-
Cc1ccccc1CNc1ccc(C(CC(N)=O)NC(=O)c2ccccc2)cc1[N+](=O)[O-] (centres undefined)	-	.	-	-	?	-
Nc1cc(-c2cccc(Br)c2)nn1Cc1ccccc1	-	-	-	?	?	-
O=C(Cn1cnc(Cl)c1Cl)c1ccc(F)cc1	-	-	-	-	-	-
COc1ccc(N=Nc2cc(-c3ccccc3)ccc2O)cc1	-	.	-	24µM	-	-
O=[N+]([O-])c1ccccc1SN(Cc1ccccc1)c1ccccn1	-	-	-	-	-	-
Clc1ccc(-c2csc(-c3cccnc3)n2)s1	-	.	-	13.5µM	?	-
O=C(CN(C(=O)c1csnn1)c1ccc(F)cc1)NCc1ccc2c(c1)OCO2	-	.	-	-	-	-
CC(C)(C)C1CCC(C(=O)OCC(=O)N2CCN(C(=O)c3ccco3)CC2)CC1 (centres undefined)	-	-	-	-	-	-
C=CCc1c(C)nc(SC)nc1Nc1ccc(C(=O)O)cc1	-	-	-	-	?	-
COc1ccc(-c2ccc(SCC(=O)c3ccccc3)nn2)cc1OC	-	-	-	24µM	?	-
Cc1ccccc1C(=O)NCCc1nnc(SCC(=O)Nc2nc(-c3ccccc3)cs2)n1C	-	-	-	-	?	-
CCc1nc2ccccc2c(C(=O)OCc2nnc(-c3ccccc3)o2)c1C	-	-	-	-	21µM	-
O=C1c2ccccc2C(=O)c2cc(NC(=O)C3CC3)ccc21	2.2µM	11µM	?	?	?	2.5µM
CNC(=O)c1ccc(NC(=O)C2CCN(c3ncnc4sc(C)c(C)c34)CC2)cc1	-	.	-	-	9.2µM	-
Cn1c(=O)n(CCc2ccccc2)c(=O)c2c1nc1n2CCN1Cc1ccco1	-	-	-	-	21µM	-
Cc1cc(C)c2[nH]c(=O)c(CN(Cc3cccs3)C(=S)NCC3CCCO3)cc2c1 (centres undefined)	-	-	-	-	25.9µM	-
O=C1CC(c2ccccc2)Oc2cc(O)cc(O)c21 (centres undefined)	-	.	?	16.9µM	?	-
CCOc1nc(NCc2ccco2)nc(Nc2ccccc2F)n1	-	7.1µM	?	-	?	-
COc1ccc2c(c1OC)C(=O)N(c1ccc(F)cc1)C2	1.26µM	.	?	8.49µM	?	2µM
CN(C)c1ccc(NC(=O)C(=O)C2C(=O)Nc3ccccc32)cc1 (centres undefined)	-	.	?	11µM	?	-
O=C(COc1cccnc1[N+](=O)[O-])NCCc1ccccc1	-	-	-	-	-	-
SMILES	Rab9 prom act	SMN2 splice up	ELG1 genotoxic	FLuc counter	ELG1 repair inh	NPC1 promoter act
O=C(COC(=O)C12CC3CC(CC(C3)C1)C2)Nc1ccc([N+](=O)[O-])cc1Cl	-	-	-	-	21µM	-
CCOc1cccc(C(=O)N(Cc2ccc(F)cc2)Cc2ccco2)c1	.	-	.	-	.	.
O=C(NC(=S)Nc1cccc(O)c1)c1ccco1	?	.	?	10.7µM	?	?
CC/C(O)=C1\C(=O)CCCC1=NCc1nc2ccccc2[nH]1	-	-	-	-	-	-
Cc1cc(C(=O)N/N=C/c2ccc[nH]2)no1	-	-	-	-	?	-
COc1ccccc1/C=C/C(=O)c1c2c(c(C)[nH]c1=O)CCCC2	-	-	-	-	18.4µM	-

Compound activity deposited in PubChem BioAssay by National Center for Advancing Translational Sciences (NCATS).
